Experimental data as given in PubChem BioAssay.

Test: inhibitors of poly I:C-induced TLR3 signaling, primary screen, cell-based, poly I:C stimulus, luciferase, 10K MLSCN set (AID 602277)
Details: HEK293-TLR3 RL24 IRF3 luciferase reporter, at 10 µM, active compounds read high;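 active = inhibition of the reporter signal at or above 50%; inactive = inhibition below 50%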

inhibition, inactive:
Cn1c(COc2ccccc2)nnc1SCC(=O)Nc1ccc(N2CCOCC2)c(Cl)c1 17.5%
O=C(CSc1nnc(Cc2ccccc2)n1C1CCCCC1)N1CCOCC1 -20.2%
C1=CC2CC1CC2CN1CCN(c2ccccc2)CC1 (centres undefined) 4.2%
COc1ccc(-c2nnc(SCC#N)o2)cc1 -31.5%
CC(=O)Nc1ccc(N2CCN(Cc3ccccc3F)CC2)cc1 19%
O=C1C2C3C=CC(C3)C2C(=O)N1CNc1ccc(O)cc1 (centres undefined) 2.67%
COc1cc2c(cc1OC)-c1cc(OCc3cccnc3)nc(=O)n1CC2 28.8%
Cc1cc2ncn(C(=O)N3CCOCC3)c2cc1C 3.06%
COc1ccccc1N1CCN(C(=O)CCNS(=O)(=O)c2ccc3c(c2)CCC(=O)N3)CC1 13.8%
CCOC(=O)c1cc(C)n(CCCN2CCOCC2)c1C 19.3%
CCCc1cc(=O)n2[nH]c(-c3ccc(Br)cc3)cc2n1 -15.4%
CCCC1C(C#N)=C(N)Oc2n[nH]c(C(C)(C)C)c21 (centres undefined) 21.8%
CCOC(=O)CSc1nnc(-c2cccnc2)n1Cc1ccccc1 1.14%
CCOc1ccccc1C(=O)NCCC(=O)O -5.47%
CC(C(=O)Nc1ccccc1-c1ccccc1)N1CCN(C(=O)c2ccco2)CC1 (centres undefined) 33.6%
CC(C)(C)n1ncc2c(=O)n(CC(=O)NCc3ccco3)cnc21 -92%
CCn1c(=O)cc(OCC(=O)Nc2cc(C)ccn2)c2ccccc21 21.3%
COc1ccc(CN2CC(C(=O)NCCCOC(C)C)CC2=O)cc1 (centres undefined) -6.2%
CCOC(=O)C1=C(CC)Nc2ccccc2N=C1NC(=O)Cn1cnc2ccccc2c1=O 20%
Cc1ccc(-n2ncc3c(=O)n(CC(=O)NC4CCCCC4)cnc32)cc1C 15.1%
N#Cc1c(/N=C/c2ccco2)sc2c1CCC2 -42.7%
O=C(C1CCN(S(=O)(=O)Cc2ccccc2)CC1)N1CCN(c2ncccn2)CC1 -4.47%
COc1cccc(-c2nc(-c3ccc(NC(=O)Cc4ccccc4OC)cc3)no2)c1 -45.2%
O=C(COc1ccc(Cl)cc1)Nc1nc(-c2cccs2)cs1 0.877%
COCCNC(=O)CN(C)S(=O)(=O)c1ccc2c(c1)OCCO2 21.2%
O=C(Cn1c(=O)n(Cc2ccc3c(c2)OCO3)c(=O)c2ccccc21)N1CCCc2ccccc21 26.4%
NC(=O)CSc1nnc(-c2ccc(O)cc2)n1Cc1ccco1 19.8%
COC(=O)Cc1[nH]nc2c1C(C1C=CCCC1)C(C#N)=C(N)O2 (centres undefined) 26.3%
N#Cc1c(-c2ccccc2)nc(SCc2nc(N)nc(N3CCCCC3)n2)[nH]c1=O -10.4%
CCn1c(SCC(=O)NCc2ccco2)nc2c(c1=O)SC(C)C2 (centres undefined) 9.1%
CCn1c(C)nc2cc(C(=O)OC(C(F)(F)C(F)F)C(F)(F)C(F)F)ccc21 -180%
O=C(CCN1CCN(CCO)CC1)Nc1ccc(OCc2ccccc2)cc1 0.289%
COc1ccc2c(c1)CCc1c(C(=O)N3CC4(C)CC3CC(C)(C)C4)noc1-2 (centres undefined) 10.1%
Cc1cc(NC(=O)CCC(=O)N(CC2CCCO2)C(C(=O)NC2CCCC2)c2ccccc2C)no1 (centres undefined) 21.7%
COc1ccc2c(c1)CCc1c(C(=O)NCc3cccnc3)noc1-2 -67.9%
O=C(Nc1c(-c2ccccc2)nc2ccccn12)c1ccco1 -12.7%
O=C(CCCC(=O)N(CC(=O)NC1CCCCC1)Cc1ccc2c(c1)OCO2)Nc1ccccn1 25.3%
CCOC(=O)N1CCN(C(=O)C2c3cc(OC)c(OC)cc3C(=O)N3CCc4ccccc4C23)CC1 (centres undefined) 13.6%
COC(=O)Cc1csc(N)n1 22.3%
